The values below come from ChEMBL document CHEMBL4513216, “Probing the Open Global Health Chemical Diversity Library for Multistage-Active Starting Points for Next-Generation Antimalarials” (ACS Infect Dis, 2020).

About 2,100 (3.2%) of roughly 65,000 compounds showed an effect of 50% or more. The median lay at about -52%. Shown is part of a subset that was picked to be rich in strong results.

The assay has as its system Plasmodium falciparum. Description: Screen against P. falciparum Asexual Blood Stage (ABS), at 5uM. Format: functional, Dd2. The following applies: tested at 5 uM.
As for `CO[C@H]1CN(C(=O)OC(C)(C)C)CC1NCc1ccoc1` (stereo partly drawn), the INHIBITION was -73.1%.

On to `Cc1cc(C(=O)N(CCN(C)C)Cc2ccc(Cl)cc2)no1`, for which the INHIBITION worked out at 53.4%.

In the case of `CNS(=O)(=O)c1cccc(C(C)NCc2ccc(F)cc2F)c1` (stereo not drawn), the INHIBITION is reported as -3.64%.

Turning to `CC(C)(C)c1cc(NC(=O)CN2CCCC2Cn2cccn2)on1` (stereo not drawn), the INHIBITION is on record as -91.6%.

Consider `c1cncc(OCc2n[nH]c3c2CN(Cc2cccs2)C3)c1`, for which the INHIBITION is on record as -109%.

Take `COCCN1C[C@@H]2CN(C(=O)[C@H]3CCCO3)C[C@@H]2C1=O`: the INHIBITION is recorded as -135%.

Turning to `c1cnc(N2CCC3(CCN(CC4CCOC4)CC3)C2)nc1` (stereo not drawn), the INHIBITION is recorded as -14.7%.

`Cn1cnc2c(N3CCCC3)nc(C3CCNCC3)cc21`: the INHIBITION is listed as -31.4%.

With `CCC1CN(C)c2ccccc2CN1C(=O)Nc1cccc(F)c1` (stereo not drawn), the INHIBITION is given as -107%.

For `Cc1nn(C)c2nc(-c3ccccn3)nc(NCCC3CCCN3C)c12` (stereo not drawn), the INHIBITION is given as -35.5%.

Turning to `O=C1CC(c2ccncc2)C2(CCN(C(=O)c3cccs3)CC2)N1` (stereo not drawn), the INHIBITION is recorded as -50.7%.

For the molecule `COc1cc(F)c(NC(=O)N(C)Cc2cc(C)on2)cc1F`, the INHIBITION is -69.1%.

As to `CCN1CCC(CC(=O)NCc2nc(C)cc(C)n2)CC1`, the INHIBITION is on record as -46.7%.

As for `O=S(=O)(c1cccs1)N1Cc2nc(CN3CCCC3)oc2C1`, the INHIBITION is reported as -84.5%.

For the molecule `O=C(NC1CC1)[C@@H]1CCO[C@@H]2CCN(Cc3ccsc3)C[C@H]21`, the INHIBITION is -48.8%.

Take `Cn1cc(CNC(=O)C2CCCN(Cc3cccc(F)c3)C2)cn1` (stereo not drawn): the INHIBITION is on record as -59.1%.

For `Nc1cc2c(nn1)CCN(C(=O)CCC1CCCCC1)C2`, the INHIBITION is -69.7%.

In the case of `c1cnnc(N2CCCC(NCc3nnc(-c4ccco4)o3)C2)c1` (stereo not drawn), the INHIBITION is recorded as -31.5%.

For `O=C1CCCCN1Cc1cccc(OC(F)F)c1`, the INHIBITION was -103%.

Regarding `Cc1cc(C)nc(NCCC(=O)Nc2ccc(Cn3cncn3)cc2)n1`, the INHIBITION is -92%.

Take `CCC(C)Oc1ccc(CNCCNC(C)=O)cc1Cl` (stereo not drawn): the INHIBITION is -29.5%.

`O=C(C[C@@H]1COC[C@H]2CN(CC3CCOCC3)C[C@@H]12)N1CCCCO1`: the INHIBITION was -22.4%.

For `COc1c(CNC2CCc3cc(F)ccc32)c(C(C)C)nn1C` (stereo not drawn), the INHIBITION was 59.7%.

For the molecule `Cn1nc(C2CCCN(Cc3ccccc3)C2)c2nccnc21` (stereo not drawn), the INHIBITION is on record as -26.5%.

As to `CN(C)C(=O)CN1CCC2(CC1)COc1ccccc1S(=O)(=O)N(C)C2`, the INHIBITION is -44.5%.

Regarding `COc1ccc(OCC2CCCN(Cc3ccncc3)C2)cc1` (stereo not drawn), the INHIBITION was 4.05%.

Regarding `Cc1ccc2nc(C3CCCN3Cc3csc(C)n3)[nH]c2c1` (stereo not drawn), the INHIBITION amounted to 65.7%.

With `c1nc2n(c1CN1CCCC1)CCN(C1CCOCC1)CC2`, the INHIBITION is on record as -7.43%.

On to `Cc1cccc(CN2CCC3(CCN(Cc4ccccn4)C3)C2=O)c1` (stereo not drawn), for which the INHIBITION is recorded as 27.8%.

Turning to `O=C(NCCNc1cc(N2CCCC2)cnn1)Nc1ccccc1F`, the INHIBITION is given as -93.6%.

As to `CC(Oc1ccc2c(c1)OCO2)C(=O)N1CCC(N2CCOCC2)CC1` (stereo not drawn), the INHIBITION is reported as -162%.

For `Cn1cc(CNCCOc2ccc(F)c(F)c2)c(-c2cccnc2)n1`, the INHIBITION was 54.4%.

For the molecule `COCCN1CCO[C@H]2CN(C(=O)c3cccs3)C[C@H]21`, the INHIBITION is -92.4%.

As for `Cc1ccc(N2C[C@H]3CCC[C@@H](CN(C)C)[C@H]3C2)nn1`, the INHIBITION is recorded as -54.9%.

As for `CC(C)Nc1ncc(-c2csc(NC(=O)C[C@H]3COCCN3)n2)cn1`, the INHIBITION was -130%.

As for `CCN1CCCC1CN(CCN(C)C)S(=O)(=O)c1ccc(C#N)cc1` (stereo not drawn), the INHIBITION turned out to be 59.7%.

As to `CCc1noc(C2CCCCN2C(=O)c2cc(C)oc2C)n1` (stereo not drawn), the INHIBITION is -14.9%.

For `COCCN1C[C@@H]2CN(C(=O)CC3CC3)C[C@@H]2C1=O`, the INHIBITION is given as 53.5%.

`CCc1ccccc1Nc1noc2c1CN(C(=O)CNC(C)=O)CC2`: the INHIBITION is 45.1%.

In the case of `CSc1nccc(N2CCC(NCCN3CCOCC3)CC2)n1`, the INHIBITION is given as -47.4%.

Take `CCN1CCC(CNC(=O)c2cc(Cl)c[nH]2)CC1`: the INHIBITION is on record as -108%.

Take `CS(=O)(=O)NC[C@]12COC[C@H]1CN(CC1CCC1)C2`: the INHIBITION stood at -40%.

Regarding `CN(C)CC(Nc1nc(N)nc2c1CCNCC2)c1ccccc1` (stereo not drawn), the INHIBITION is reported as -104%.

Consider `COc1c(CNCc2ccc(Cn3cccn3)cc2)c(C)nn1C`, for which the INHIBITION is 14.8%.

For the molecule `O=C(C1CCC1)N1CCN(Cc2ccsc2)[C@H]2CS(=O)(=O)C[C@H]21`, the INHIBITION was -87.7%.

Regarding `Cc1cc(N(C)CCN(C)C2CCCC2)n2nc(C)cc2n1`, the INHIBITION is 55.7%.

For the molecule `Cc1nc(C2CCCNC2)cc(N(C)CCc2ccccc2)n1` (stereo not drawn), the INHIBITION is 53.5%.

`CC(C)c1nnc2ccc(N3CCCC(C(=O)Nc4nccs4)C3)nn12` (stereo not drawn): the INHIBITION amounted to -58%.

In the case of `CCOC1COC2(CCN(c3ccccn3)CC2)C1` (stereo not drawn), the INHIBITION came to -0.961%.

As for `CN1[C@@H](C(=O)NCC2CC2)C[C@@H]2CN(Cc3ccco3)C[C@@H]21`, the INHIBITION is recorded as -99%.

For the molecule `CCN(CC)C1CCN(C(=O)c2cc(-n3cccn3)ccc2Cl)CC1`, the INHIBITION is recorded as 65.1%.

As to `c1ccc(OCC2CC3(CCN(CC4CCOCC4)CC3)CO2)nc1` (stereo not drawn), the INHIBITION is recorded as -83.4%.

`c1ccc(-c2cc(CNCCN3CCOCC3)c3nnnn3c2)cc1`: the INHIBITION is -57.2%.
